PubChem BioAssay AID1159580 (chemical genetic matrix, 2015)
Several values for one entry are separate records, joined by “and”; a condition that tells them apart may be missing. Equal entries are not always repeated. Screen size: about 5,500 compounds; about 2,000 (36%) were called active. About 18% were inconclusive and are not listed. The list shows a part of the results. Unmarked numbers belong to inactive results. Rule as the data show it: active = normalized growth mostly below about 0.91 (no sharp cut-off); inconclusive = no clear call, values can overlap the other calls; inactive = mostly above about 0.92.

Experiment: chemical genetic growth profiling, strain panel (AID 1159580);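 also: tested at 20 µM; growth read once vehicle control cultures reached saturation at 30 °C; 1 = growth at the plate median or of vehicle wells; lower values mean less growth of the strain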
Conditions: S. cerevisiae deletion strains, growth OD

SMILES: COc1cc2c(cc1OC)[C@@H]1C(=O)c3ccc4c(c3O[C@@H]1CO2)C=CC(C)(C)O4
- normalized growth (locus YAL013W, strain DEP1, active compounds read low): 0.993
- normalized growth (locus YAL021C, strain ccr4, active compounds read low): 1.05
- normalized growth (locus YAL026C, strain drs2, active compounds read low): 1.02
- normalized growth (locus YAL030W, strain snc1, active compounds read low): 1.02
- normalized growth (locus YBL061C, strain skt5, active compounds read low): 1.01
- normalized growth (locus YBR009C, strain hhf1, active compounds read low): 0.938
- normalized growth (locus YBR021W, strain FUR4, active compounds read low): 0.972
- normalized growth (locus YBR023C, strain chs3, active compounds read low): 1.01
- normalized growth (locus YBR171W, strain sec66, active compounds read low): 0.993
- normalized growth (locus YBR229C, strain ROT2, active compounds read low): 0.99
- normalized growth (locus YBR231C, strain swc5, active compounds read low): 0.99
- normalized growth (locus YBR279W, strain paf1, active compounds read low): 1.01
- normalized growth (locus YCL011C, strain gbp2, active compounds read low): 0.98
- normalized growth (locus YCL016C, strain dcc1, active compounds read low): 1
- normalized growth (locus YCL029C, strain bik1, active compounds read low): 0.971
- normalized growth (locus YCL069W, strain vba3, active compounds read low): 1
- normalized growth (locus YCR088W, strain abp1, active compounds read low): 1.01
- normalized growth (locus YDL005C, strain med2, active compounds read low): 1.03
- normalized growth (locus YDL035C, strain GPR1, active compounds read low): 0.976
- normalized growth (locus YDL040C, strain nat1, active compounds read low): 1
- normalized growth (locus YDL074C, strain BRE1, active compounds read low): 0.994
- normalized growth (locus YDL101C, strain DUN1, active compounds read low): 0.976
- normalized growth (locus YDL134C, strain PPH21, active compounds read low): 0.99
- normalized growth (locus YDL185W, strain tfp1, active compounds read low): 0.97
- normalized growth (locus YDL192W, strain arf1, active compounds read low): 0.964
- normalized growth (locus YDR001C, strain nth1, active compounds read low): 1.01
- normalized growth (locus YDR069C, strain doa4, active compounds read low): 1
- normalized growth (locus YDR101C, strain arx1, active compounds read low): 0.988
- normalized growth (locus YDR137W, strain rgp1, active compounds read low): 0.88
- normalized growth (locus YDR150W, strain NUM1, active compounds read low): 0.987
- normalized growth (locus YDR159W, strain sac3, active compounds read low): 0.898
- normalized growth (locus YDR162C, strain NBP2, active compounds read low): 1.01
- normalized growth (locus YDR195W, strain ref2): 1.1
- normalized growth (locus YDR297W, strain sur2, active compounds read low): 0.993
- normalized growth (locus YDR318W, strain mcm21, active compounds read low): 0.966
- normalized growth (locus YDR334W, strain swr1, active compounds read low): 1.02
- normalized growth (locus YDR335W, strain msn5, active compounds read low): 1.02
- normalized growth (locus YDR388W, active compounds read low): 0.974
- normalized growth (locus YDR392W, strain spt3, active compounds read low): 0.607 (active)
- normalized growth (locus YDR502C, strain sam2, active compounds read low): 0.981
- normalized growth (locus YEL003W, strain gim4, active compounds read low): 1.01
- normalized growth (locus YEL037C, strain rad23, active compounds read low): 1.03
- normalized growth (locus YEL061C, strain CIN8 (second series), active compounds read low): 1.02
- normalized growth (locus YEL061C, strain CIN8, active compounds read low): 0.995
- normalized growth (locus YER015W, strain faa2, active compounds read low): 1.01
- normalized growth (locus YER016W, strain bim1, active compounds read low): 1.01
- normalized growth (locus YER110C, active compounds read low): 0.962
- normalized growth (locus YER111C, strain swi4, active compounds read low): 1.04
- normalized growth (locus YER155C, strain BEM2 (second series), active compounds read low): 0.991
- normalized growth (locus YER155C, strain BEM2, active compounds read low): 0.988
- normalized growth (locus YER167W, strain BCK2, active compounds read low): 0.955
- normalized growth (locus YFR010W, strain ubp6, active compounds read low): 1.01
- normalized growth (locus YGL078C, strain dbp3, active compounds read low): 0.973
- normalized growth (locus YGL086W, strain mad1, active compounds read low): 0.958
- normalized growth (locus YGL167C, strain pmr1, active compounds read low): 1
- normalized growth (locus YGL173C, strain kem1, active compounds read low): 0.978
- normalized growth (locus YGL227W, strain vid30, active compounds read low): 1
- normalized growth (locus YGL240W, strain doc1, active compounds read low): 0.98
- normalized growth (locus YGL248W, strain PDE1, active compounds read low): 0.986
- normalized growth (locus YGL253W, strain hxk2, active compounds read low): 0.996
- normalized growth (locus YGR078C, strain PAC10, active compounds read low): 1.01
- normalized growth (locus YGR135W, strain pre9, active compounds read low): 0.987
- normalized growth (locus YGR229C, strain SMI1, active compounds read low): 0.983
- normalized growth (locus YGR252W, strain gcn5, active compounds read low): 0.891
- normalized growth (locus YHR013C, strain ard1, active compounds read low): 0.993
- normalized growth (locus YHR027C, strain rpn1, active compounds read low): 1
- normalized growth (locus YHR030C, strain SLT2, active compounds read low): 0.986 and 0.96
- normalized growth (locus YHR079C, strain IRE1 (second series), active compounds read low): 0.987
- normalized growth (locus YHR079C, strain IRE1, active compounds read low): 0.954
- normalized growth (locus YHR094C, strain hxt1, active compounds read low): 0.978
- normalized growth (locus YHR129C, strain ARP1, active compounds read low): 0.989
- normalized growth (locus YHR142W, strain chs7, active compounds read low): 0.996
- normalized growth (locus YHR200W, strain rpn10, active compounds read low): 0.965
- normalized growth (locus YIL066C, strain RNR3, active compounds read low): 0.964
- normalized growth (locus YIL073C, strain SPO22, active compounds read low): 0.937
- normalized growth (locus YIL125W, strain kgd1, active compounds read low): 0.979
- normalized growth (locus YIR030C, strain dcg1, active compounds read low): 0.979
- normalized growth (locus YJL092W, strain hpr5, active compounds read low): 1
- normalized growth (locus YJL095W, strain BCK1 (second series), active compounds read low): 0.988
- normalized growth (locus YJL095W, strain BCK1, active compounds read low): 0.998 and 0.956
- normalized growth (locus YJL115W, strain asf1, active compounds read low): 1.01
- normalized growth (locus YJL129C, strain trk1, active compounds read low): 0.985
- normalized growth (locus YJL134W, strain LCB3, active compounds read low): 0.975
- normalized growth (locus YJL154C, strain vps35, active compounds read low): 1.01
- normalized growth (locus YJL164C, strain tpk1, active compounds read low): 1
- normalized growth (locus YJL166W, strain qcr8, active compounds read low): 0.959
- normalized growth (locus YJL168C, strain set2, active compounds read low): 0.972
- normalized growth (locus YJL187C, strain SWE1 (second series), active compounds read low): 0.993
- normalized growth (locus YJR043C, strain POL32, active compounds read low): 0.987
- normalized growth (locus YJR066W, strain TOR1, active compounds read low): 0.915
- normalized growth (locus YJR075W, strain HOC1, active compounds read low): 0.973
